Source: PubChem BioAssay (National Center for Advancing Translational Sciences (NCATS))
An excerpt weighted towards active compounds, which were near 1.4% of everything screened.
EPAC1 antag – antagonists of human EPAC1; hit rate 0.14% among 360,000; Potency, µM (titrated, usually from 115 µM), without a hit: at the highest dose activity change, negative = inhibition, most hits filed as inhibitors; AID 720709; EPAC1 GEF assay, Rap1b-BODIPY-GDP exchange fluorescence;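 also: potency is read from the fitted curve at half-maximal effect; plate controls were vehicle for no effect and positive control for full effect; nearly all actives have a fitted effect of over 50% in size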
EPAC1 ag – EPAC1 (human) agonism. O95398. EPAC1 agonist qHTS, biochemical assay; response scale: 100% = response to 6.5 mM cAMP. Potency, µM (top dose mostly 154 µM), for inactives: top-dose activation, hits mostly activators. hit rate 0.073% among 360,000. AID 720707; also: potency is read from the fitted curve at half-maximal effect; nearly all actives have a fitted effect of over 60% in size
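Fluorescent GDP-exchange assay: 100 nM EPAC1 with 250 nM Rap1B preloaded with BODIPY-GDP and 50 uM GDP; compounds tested as concentration series, 5 min at room temperature, then read every 5 min for 30 min (ex 480/em 540 nm); normalized to 6.5 mM cAMP.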
EPAC2 antagonist – EPAC2 (human) antagonism; EPAC2 GEF exchange of Rap1B-BODIPY-GDP, fluorescence; hit rate 0.18% among 360,000; Potency, µM (doses to about 114 µM), without a hit: at the top dose activity, negative = inhibition, actives largely listed as inhibitors; Q8WZA2; also: potency is read from the fitted curve at half-maximal effect; % is scaled to controls: 0 for no effect and ±100 for the full control effect; nearly all actives have a fitted effect of over 45% in size
KCNH2 3.1 block – KCNH2 3.1 (human) potassium channel inhibition; U2OS KCNH2 3.1, thallium flux FluxOr; active compounds read low; activity change, % (tested at about 1.8 µM); hit rate 0.95% among 340,000; AID 720553;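 active = maximum activity change below -70%; inconclusive = maximum activity change from -70% to -50%; inactive = maximum activity change above -50%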;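 also: thallium influx rate constant from kinetic fluorescence after stimulation buffer; % is scaled to controls: 0 for no effect and ±100 for the full control effect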
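FluxOr-based Tl+ influx in U2OS cells transduced with KCNH2 3.1 virus; rate constants normalized to DMSO controls.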
hERG WT inh – blocks the wildtype human KCNH2 potassium channel. U2OS, BacMam KCNH2, thallium flux FluxOr; active compounds read low. activity change, % at 1.84 µM. hit rate 0.37% among 340,000;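 active = maximum activity change below -70%; inconclusive = maximum activity change between -70% and -50%; inactive = maximum activity change above -50%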; also: % is scaled to controls: 0 for no effect and ±100 for the full control effect
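U2OS cells transduced with wild-type KCNH2 virus are loaded with FluxOr dye for 45 min, and thallium flux is measured in kinetic reads before and after stimulation buffer. Rate constants are normalized to DMSO controls.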
EPAC2 ag – EPAC2 (human) agonism. hit rate 0.079% among 360,000. Q8WZA2. EPAC2 activation, biochemical qHTS; response scale: 100% = 6.5 mM cAMP response. Potency, µM (series often up to 154 µM), without a hit: at the top dose activation, hits mostly activators; also: potency is read from the fitted curve at half-maximal effect; nearly all actives have a fitted effect of over 50% in size
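EPAC2 (100 nM) mixed with Rap1B loaded with BODIPY-GDP (250 nM) plus 50 uM unlabeled GDP; compounds pinned in, 5 min RT, then read every 5 min for 30 min (ex 480, em 540 nm). Normalized to cAMP control.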
* hit, by the source's call; ? = inconclusive; nt = no result given. Unless noted, calls follow the shape of the dose curve; as a rule, active = well fitted curve in the direction sought with a large enough effect; inconclusive = small, poorly fitted or top-dose-only effect, or another doubt; inactive = no such curve, though single readings can be large; an effect the other way counts as inactive or inconclusive.

SMILES	EPAC1 antag	EPAC1 ag	EPAC2 antagonist	KCNH2 3.1 block	hERG WT inh	EPAC2 ag
Cn1c(O)c(N=NC(=O)c2ccccc2O)c2ccccc21	32µM*	2%	-16%	-7	-6	3%
COCCN1C(=O)/C(=C/c2ccc(N3CCCC3)cc2)SC1=S	-20%	?	2%	?	-40	20µM*
CC1CCN(CCCCOc2ccccc2-c2ccccc2)CC1	-14%	4%	12%	-80*	-71*	17%
Cc1ccc(C(=O)O/N=C\c2ccc(N3CCCCC3)c([N+](=O)[O-])c2)cc1	-10%	5%	1%	-77*	-14	6%
Cc1nc(CN(C)c2ncnc3ccc(-c4ccc5c(c4)OCO5)cc23)cs1	-19%	6%	32µM*	nt	nt	16%
O=S1(=O)C=C(Oc2ccc3ccccc3c2)c2ccccc21	-1%	5%	25µM*	3	0	11%
Cc1cccc2nc(-c3cccc(NC(=O)c4ccc(Cl)cc4)c3)cn12	?	2%	3%	?	25	13%
CCOC(=O)/C(=C\c1ccc(N2CCC(c3ccccc3)=N2)cc1)C(C)=O	11%	?	169%	-37	-20	100µM*
CC1(C(=O)NS(=O)(=O)c2cccs2)CCN1C(=O)c1ccco1 (stereo not given)	-8%	-7%	2%	nt	nt	8%
CC1Nc2ccccc2C(=O)N1NC(=O)c1ccc(Br)cc1 (stereo not given)	-6%	-9%	9%	23	-4	-1%
CC(C)c1ccc([N+](=O)[O-])cc1S(=O)(=O)N1CCN(C)CC1	5%	10%	-6%	8	13	18%
CCOc1ccc(C(=O)Nc2ccccc2N2CCN(C(=O)c3ccccc3)CC2)cc1[N+](=O)[O-]	-19%	3%	1%	-104*	-92*	11%
CCOC(=O)c1ccccc1NC(=O)CSc1nnc(Cc2cccn2C)n1-c1ccc(F)cc1	-13%	5%	2%	-11	-87*	12%
COc1ccc(C(=O)OCC(=O)Nc2c(C)n(C)n(-c3ccccc3)c2=O)cc1OC	12%	-6%	0%	-5	2	1%
O=Cc1cn(CCOc2ccccc2F)c2ccccc12	-22%	-3%	-15%	-22	2	8%
CCCCOc1ccc(C(=O)N(C)CC(=O)Nc2ccc(C)cc2)cc1	0%	-5%	-4%	-9	-6	5%
CC(=O)c1cccc(NC(=O)CSc2ccc(-c3ccco3)nn2)c1	10%	-2%	17%	-15	0	4%
N=c1c(C(=O)NCc2ccc(F)cc2)cc2c(=O)n3ccccc3nc2n1CC1CCCO1 (stereo not given)	-10%	-12%	-10%	-86*	-122*	1%
Cc1ccc(S(=O)(=O)NCCC(=O)N2CCC(Cc3ccccc3)CC2)cc1	-9%	?	-10%	-25	-5	5%
COc1cc(CNc2ccc(O)cc2)cc(Br)c1OCc1ccccc1F	28µM*	-1%	?	-19	4	3%
CSCCC(C(=O)Nc1c(C)cccc1C)N1CCC(Cc2ccccc2)CC1 (stereo not given)	-29%	6%	-8%	nt	nt	11%
Clc1ccc(-c2nnc(CSc3nnc(-c4cccs4)n3Cc3ccccc3)o2)cc1	-11%	2%	-25%	-86*	-125*	10%
Brc1cccc(CN2CCCCCC2)c1	3%	17%	-5%	-2	3	15%
CCCCCCSc1ccc(-c2nc3cnccn3c2NCCCC)cc1	-27%	-13%	-18%	nt	nt	-15%
O=C(CSc1ccc(-c2ccco2)nn1)c1cccc([N+](=O)[O-])c1	20µM*	0%	17%	9	-9	4%
